Source: the supplement of paper PMC6555819

Assays:
Experiment in all cases: PBM binding z-score (relative to random genomic background probes); higher = stronger binding; sequences stand for … in GC…GCGATTGACAGCGTAGAATGAAGG
[1] = tested on: PPARg:RXRa DBDmut IVT, anti-RXR (DBD mutation: RXRa K156A/R161A, NR concentration 270 nM, RXRa partner concentration 90 nM)
Procedure, shortened: (§1)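 Custom Agilent 4×180K protein-binding microarrays carried double-stranded probes, each with a 34-nt variable region. These regions held direct-repeat seeds, single-nucleotide variants, half-site ablations and random human genomic background sequences. Ligand-free nuclear receptor dimers were incubated on the arrays for 1 h, antibodies against each partner (one per run) detected binding, and scanned fluorescence was regression-normalized. Binding z-scores take the random background probes as reference.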

[2] = tested on: PPARg:RXRa IVT, anti-PPARg (NR concentration 270 nM, RXRa partner concentration 90 nM)
Procedure, shortened: as §1

[3] = tested on: PPARg DBDmut:RXRa IVT, anti-PPARg (DBD mutation: PPARg1 K132A/R137A, NR concentration 270 nM, RXRa partner concentration 90 nM)
Procedure, shortened: as §1

[4] = tested on: PPARg DBDmut IVT, anti-PPARg (DBD mutation: PPARg1 K132A/R137A, NR concentration 270 nM)
Procedure, shortened: as §1

[5] = tested on: PPARg homodimer (NR concentration 180 nM)
Procedure, shortened: as §1

[6] = tested on: PXR:RXRa (NR concentration 270 nM, RXRa partner concentration 90 nM)
Procedure, shortened: as §1

[7] = tested on: PXR homodimer (NR concentration 270 nM)
Procedure, shortened: as §1

[8] = tested on: RARa homodimer (NR concentration 270 nM)
Procedure, shortened: as §1

[9] = tested on: RARb:RXRa (NR concentration 270 nM, RXRa partner concentration 90 nM)
Procedure, shortened: as §1

[10] = tested on: RARb homodimer (NR concentration 270 nM)
Procedure, shortened: as §1

[11] = tested on: RARg:RXRa (NR concentration 270 nM, RXRa partner concentration 90 nM)
Procedure, shortened: as §1

[12] = tested on: RARg homodimer (NR concentration 270 nM)
Procedure, shortened: as §1

[13] = tested on: RXRa DBDmut IVT, anti-RXR (DBD mutation: RXRa K156A/R161A, NR concentration 90 nM)
Procedure, shortened: as §1

[14] = tested on: RXRa homodimer (NR concentration 180 nM)
Procedure, shortened: as §1

[15] = tested on: THRa:RXRa (NR concentration 90 nM, RXRa partner concentration 90 nM)
Procedure, shortened: as §1

[16] = tested on: THRa homodimer (NR concentration 90 nM)
Procedure, shortened: as §1

[17] = tested on: VDR homodimer (NR concentration 270 nM)
Procedure, shortened: as §1

[18] = tested on: RARa:RXR (NR concentration 270 nM, RXRa partner concentration 90 nM)
Procedure, shortened: as §1

[19] = tested on: VDR:RXRa (NR concentration 270 nM, RXRa partner concentration 90 nM)
Procedure, shortened: as §1

Sequence	PBM binding z-score [1]	PBM binding z-score [2]	PBM binding z-score [3]	PBM binding z-score [4]	PBM binding z-score [5]	PBM binding z-score [6]	PBM binding z-score [7]	PBM binding z-score [8]	PBM binding z-score [9]	PBM binding z-score [10]	PBM binding z-score [11]	PBM binding z-score [12]	PBM binding z-score [13]	PBM binding z-score [14]	PBM binding z-score [15]	PBM binding z-score [16]	PBM binding z-score [17]	PBM binding z-score [18]	PBM binding z-score [19]
CTCGAAAGGTCGAGCTCAGGTGAGTATACCAAAC	0.787	1.71	1.15	0.22	2.06	2.86	-0.325	0.256	4.2	2.85	4.89	4.58	1.39	4.04	4.03	0.791	0.31	–	–
CCGACTGGGGCAAAGGTTACCACACTCAGTACGA	4.8	5.98	0.442	0.282	1.18	2.44	-0.0158	0.0195	2.54	2.37	3.51	1.67	-0.032	3.69	1.87	0.0247	0.177	–	–
CCGACTGGGTCAAAGGTTACCATACTCAGTACGA	6.05	7.26	1.18	0.000446	1.89	5.14	-0.223	0.785	4.1	3.42	5.88	4.13	1.23	–	3.62	0.418	0.82	–	–
ATATGTAGGTAACATCCGGGTCATTCAGGCTATG	6.71	7.04	2.61	1.59	1.75	3.14	2.16	0.771	1.66	2.68	2.39	1.58	0.786	2.49	3.62	2.74	2.52	–	–
CCTTACGGGTCAAGGTTATATCACGGGTGGTACG	1.74	3.78	0.607	0.522	2.64	3.63	0.951	0.89	4.15	3.52	4.98	4.79	0.822	5.52	3.11	0.96	1.54	–	–
CAAACTAGGTCACCGGAAGGTCAAAGTTCGCATG	8.66	9.06	4.1	1.26	7.21	6.49	3.62	3.06	5.44	5.7	8.56	7.83	2.41	–	4.59	3	4.52	–	–
CCTACAGGGCCAAAGGTCATTGATTCCAATGCTC	0.88	4.29	0.0481	-0.141	5.51	5.66	2.27	2.39	4.63	4.75	6.13	5.66	1.95	7.35	3.46	0.651	2.73	–	–
ATACCAAGGTTATCGTGAGGTCGTTGATACTAAC	0.718	1.31	1.06	0.559	1.6	4.73	2.85	1.45	2.47	2.36	4.49	2	2.26	3.2	4.2	2.91	3.67	–	–
CGTCCAAGGTCAGATAGGTCAGTGAATGCCGAGT	1.9	2.41	-0.168	0.165	2.95	4.33	4.32	1.22	5.1	4.84	5.45	6.04	3.06	4.4	3.73	1.92	3.28	–	–
CGTCCAAGGTCAAGGTGAGTGAAAGAGACTCGAA	3.35	3.92	0.375	0.105	3.6	3.6	0.642	1.04	5.22	3.64	5.92	6.65	3.37	6.02	3.8	2.86	1.94	–	–
CAGACTAGGTCAAAGGTCAAAGTCGAGCCAACCA	7.65	8.8	3.31	3.18	5.71	7.16	1.95	2.03	5.64	5.25	8.9	7.48	3.08	10.3	4.68	1.38	3.17	–	–
ACTCGGAGGGCAAAGGTCAGAGCTACGCCAGTGA	2.2	4.71	-0.0277	-0.839	5.97	5.61	0.191	0.823	4.93	4.39	7.23	5.86	1.7	–	3.36	-0.408	1.05	–	–
CGGCCAAGGTCAAAGGTCAGTGAAGAGATGACGG	3.94	5.66	0.246	-0.114	7.63	7.3	1.98	4.91	6.06	5.37	9.05	8.47	3.57	–	4.99	2.52	3.31	–	–
TAGCCAAGGTCAGATCGGGCCAGTATACGCTATA	0.246	1.81	0.476	-0.254	1.38	–	-0.349	-0.193	4.3	3.41	4.59	5.1	1.75	3.58	4.32	1.09	1.11	2.61	3.07
GATACAGGGGCAAGGCCAGAGTACGCGTATTGAT	0.794	0.691	-0.76	-0.28	0.334	–	0.0474	-0.216	1.65	1.19	0.895	1.33	0.352	0.544	0.311	-0.32	0.636	0.0151	0.153
CTTTACGGGTCAAGGTTATAGCACGGGTGGTACG	3.74	4.39	1.72	1.23	2.84	–	0.731	0.604	4.17	3.7	5.18	5.01	1.93	5.61	3.26	1.1	1.77	4.6	3.8
CAATCTAGGTCACAGAGGTCAAAGTCCGTGCGTA	9.1	9.25	7.18	5.24	7.14	–	11.9	3.61	5.46	5.7	7.55	7.82	3.44	8.19	4.8	3.43	7.51	7.89	8.07
TCTCGGAGGACACGAAAGGTGAGAGCTCGACATC	1.27	0.956	-0.191	-0.811	0.673	–	-0.496	-0.329	2.26	2.24	1.64	1.99	0.659	0.812	2.51	0.549	-0.374	1.05	0.263
ATACGTAGGTTACATCCGGGTCATTCAGGCTATG	1.15	2.36	1.24	0.742	1.87	–	2.6	0.687	2.27	2.79	3.59	2.17	0.372	3.06	3.81	2.5	2.66	3.48	4.16
GCTTACGGGTGAAAGGTTATAGCATGAATAGAAT	3.24	4.67	0.644	0.4	1.72	–	0.0936	0.6	2.14	1.48	3.01	1.34	0.431	4.95	2.2	0.0422	-0.0188	4.93	2.17
CGTCCAAGGTCATACGAGGTCAGTGAAGACAGAT	3.46	4.63	1.25	0.789	5.5	–	9.7	2.69	5.43	5.34	7.02	7.58	4.29	6.94	5.39	4.43	5.82	6.69	–
GATACAGGGTCAGCTTGAGGCCAGAGTATGGAAA	1.23	2	-0.407	-0.636	1.71	–	-0.346	-0.0727	3.72	2.94	5.72	4.77	1.81	4.55	3.73	0.959	0.666	3.44	3.33
TGTCAGAGTTCAAAGGTAACGTAAGTATCCACAC	0.11	3.16	0.991	1.01	2.95	–	5.44	-0.164	4.47	3.41	5.95	5.28	4.83	7.51	3.53	-0.159	5.41	7.02	5.75
AATACAGGGTCACTTGGCCAGAGTAGGTACGAAT	2.55	4.18	1.56	1.27	1.58	–	0.166	0.292	4.23	3.25	5.22	5.19	3.11	5.25	3.37	1.15	2.85	4.1	–
ACTATCAGGCCAAGGGTCACTCAAGATTAGTCCG	1.26	3.82	0.909	0.584	3.28	–	0.337	1.45	3.72	3.89	4.3	3.73	1.23	4.05	3.35	0.937	1.45	4.42	3.13
ATCGAAAGGTCGAAGGTCAGTATACCCACCCGAA	0.724	3.24	0.938	0.568	2.47	5.13	0.812	1.68	4.54	4.11	6.01	5.42	1.78	–	3.31	0.706	1.51	–	–
CCTAGTTGGTCAGGAGGTCACATACCGGATATGA	1.64	3.39	0.476	0.388	2.7	–	1.16	2.01	3.37	4.17	4.57	3.85	0.947	3.92	3.32	2.13	2.4	3.9	–
